Data as given in the supplement of paper PMC6555819.

Legend:
Test in all cases: PBM binding z-score (relative to random genomic background probes); higher = stronger binding; sequences stand for … in GC…GCGATTGACAGCGTAGAATGAAGG
[1] = system: FXR:RXRa (NR concentration 270 nM, RXRa partner concentration 90 nM)
How it was run: (§1)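 Ligand-free nuclear receptor dimers were applied to custom Agilent 4×180K protein-binding microarrays whose double-stranded probes carried direct-repeat seeds, single-nucleotide variants, half-site ablations and random human genomic background sequences in 34-nt variable regions. Incubation lasted 1 h. Binding z-scores were computed against the random background probes from regression-normalized fluorescence.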

[2] = system: LXRa:RXRa (NR concentration 270 nM, RXRa partner concentration 90 nM)
How it was run: as §1

[3] = system: LXRa homodimer (NR concentration 270 nM)
How it was run: as §1

[4] = system: LXRb:RXRa (NR concentration 270 nM, RXRa partner concentration 90 nM)
How it was run: as §1

[5] = system: LXRb homodimer (NR concentration 270 nM)
How it was run: as §1

[6] = system: PPARa:RXRa (NR concentration 270 nM, RXRa partner concentration 90 nM)
How it was run: as §1

[7] = system: PPARg:RXRa (NR concentration 180 nM, RXRa partner concentration 90 nM)
How it was run: as §1

[8] = system: PPARg:RXRa 270nM:90nM, anti-RXR (NR concentration 270 nM, RXRa partner concentration 90 nM)
How it was run: as §1

[9] = system: PPARg:RXRa 30nM:10nM, anti-RXR (NR concentration 30 nM, RXRa partner concentration 10 nM)
How it was run: as §1

[10] = system: PPARg:RXRa 90nM:30nM, anti-RXR (NR concentration 90 nM, RXRa partner concentration 30 nM)
How it was run: as §1

[11] = system: PPARg:RXRa DBDmut IVT, anti-RXR (DBD mutation: RXRa K156A/R161A, NR concentration 270 nM, RXRa partner concentration 90 nM)
How it was run: as §1

[12] = system: PPARg:RXRa IVT, anti-PPARg (NR concentration 270 nM, RXRa partner concentration 90 nM)
How it was run: as §1

[13] = system: PPARg DBDmut:RXRa IVT, anti-PPARg (DBD mutation: PPARg1 K132A/R137A, NR concentration 270 nM, RXRa partner concentration 90 nM)
How it was run: as §1

[14] = system: PPARg DBDmut IVT, anti-PPARg (DBD mutation: PPARg1 K132A/R137A, NR concentration 270 nM)
How it was run: as §1

[15] = system: PPARg homodimer (NR concentration 180 nM)
How it was run: as §1

[16] = system: PXR:RXRa (NR concentration 270 nM, RXRa partner concentration 90 nM)
How it was run: as §1

[17] = system: PXR homodimer (NR concentration 270 nM)
How it was run: as §1

[18] = system: RARa:RXR (NR concentration 270 nM, RXRa partner concentration 90 nM)
How it was run: as §1

[19] = system: RARa homodimer (NR concentration 270 nM)
How it was run: as §1

[20] = system: RARb:RXRa (NR concentration 270 nM, RXRa partner concentration 90 nM)
How it was run: as §1

Sequence | PBM binding z-score [1] | PBM binding z-score [2] | PBM binding z-score [3] | PBM binding z-score [4] | PBM binding z-score [5] | PBM binding z-score [6] | PBM binding z-score [7] | PBM binding z-score [8] | PBM binding z-score [9] | PBM binding z-score [10] | PBM binding z-score [11] | PBM binding z-score [12] | PBM binding z-score [13] | PBM binding z-score [14] | PBM binding z-score [15] | PBM binding z-score [16] | PBM binding z-score [17] | PBM binding z-score [18] | PBM binding z-score [19] | PBM binding z-score [20]
TCTTGTAGATCAGCAGGTTGAGAAAGCTGGCCAA | 0.242 | 0.0309 | -0.346 | -0.0211 | -0.546 | 0.457 | -0.781 | 1.1 | 2.58 | 1.75 | 1.7 | -0.16 | -1.19 | -1.18 | -0.343 | 0.181 | -0.51 | 0.426 | -0.127 | -0.0315
TCGAGTAGGTTACCAATGGGGAATTCAGCTTTCT | 0.0745 | 0.417 | -0.56 | 0.355 | -0.737 | 0.977 | 0.304 | 1.2 | 0.963 | 1.18 | 3.57 | 2.58 | -0.097 | -0.739 | -0.227 | -0.148 | -1.08 | 0.0848 | -1.2 | 0.621
TCGAGTACGTTACCAATGGGGCATTCAGCTTTCT | -0.0711 | -0.26 | -0.435 | 0.321 | -0.0116 | 0.16 | -0.0505 | 0.394 | 1.32 | 0.788 | 0.846 | -0.201 | -0.329 | -0.495 | -0.459 | 0.154 | -0.778 | 0.193 | -0.477 | 0.0471
CCTTACGGGTCACACCAGGTTATAGCATCGGAGT | 5.86 | 6.35 | 1.01 | 4.08 | 0.198 | 5.2 | 5.14 | 4.95 | 2.28 | 3.6 | 2.98 | 4.37 | 0.627 | -0.128 | 2.63 | 5.3 | 0.565 | 5.06 | 1.44 | 4.06
TAGCTTAGGTCATTCAGGGGCCAGTATAGAAAGC | 4.82 | 4.33 | 0.984 | 3.31 | 1.67 | 3.69 | 1.38 | 2 | 0.369 | 1.11 | 1.24 | 1.84 | 0.465 | 1.33 | 2.5 | 2.96 | 0.636 | 4.06 | 0.433 | 3.88
CCTCGGAGGATAGAAGGTCAGAGCTGTCCGCTTT | 1 | 1.57 | 0.218 | 1.21 | -0.745 | 1.83 | -0.0434 | 1.26 | -0.528 | 0.571 | 0.306 | 0.12 | -1.89 | -1.62 | 1.56 | 1.38 | -0.0463 | 1.82 | 0.234 | 2.29
TAGCTTAGGTCAGATCGGGCCAGTATACGCTATA | 2 | 1.41 | -0.333 | 0.69 | 0.0114 | 1.96 | 0.531 | 0.891 | 0.0799 | 0.412 | -0.166 | 0.996 | 0.561 | -0.217 | 0.322 | 1.24 | -0.17 | 1.68 | -0.0696 | 3.54
